# Data: PubChem BioAssay (NCI)
# This is part of a sample that, as a whole, favours compounds with a hit. Of some 83,000 tested, about 20% had one in any assay.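 The endpoint reported here, percent growth, reads 100 for growth as untreated, 0 for no net growth and -100 for all cells dead.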 Values without a mark were called inactive. Activity calls are given as the source filed them. Rule for the calls: active = growth percent below 10; inactive = the rest.
# Columns and labels:
# Test in all cases: NCI-60 one-dose screen, 48 h (100 = growth as untreated, 0 = no growth, -100 = all killed)
# Details in all cases: 10 µM unless noted
# EKVX NSCLC = test system: EKVX NSCLC
# SN12C renal = test system: SN12C renal
# UO-31 renal = test system: UO-31 renal
# TK-10 renal = test system: TK-10 renal
# ACHN renal = test system: ACHN renal
# CAKI-1 renal = test system: CAKI-1 renal
# CCRF-CEM leukemia = test system: CCRF-CEM leukemia
# MOLT-4 leukemia = test system: MOLT-4 leukemia
# SR leukemia = test system: SR leukemia
# A498 renal = test system: A498 renal
Structure (SMILES),growth (EKVX NSCLC),growth (SN12C renal),growth (UO-31 renal),growth (TK-10 renal),growth (ACHN renal),growth (CAKI-1 renal),growth (CCRF-CEM leukemia),growth (MOLT-4 leukemia),growth (SR leukemia),growth (A498 renal)
CCN1C(=O)N(c2ccccc2)C2Nn3c(s/c(=C4\C(=O)N(C(C)C)c5ccccc54)c3=O)=NC21 (stereo not drawn),97.8%,102%,79.9%,122%,108%,86.9%,103%,107%,108%,
Cn1c(/C=C(\C#N)c2cccc(C(F)(F)F)c2)nc2c(N3CCOCC3)nc(Cl)nc21,-76.2% (active),-0.107% (active),-100% (active),-67% (active),-100% (active),-94% (active),4.85% (active),-14.3% (active),10.3%,10.8%
O=C(Nc1ccc(N2CCNCC2)cc1)c1[nH]ncc1Nc1cc(Oc2ccccc2)ncn1,32.5%,2.47% (active),-13.1% (active),49.5%,-99.1% (active),18.4%,-27.5% (active),-16% (active),1.43% (active),40.6%
CNCCNc1nc2ccccc2c2c(=O)c3cccc(C)c3sc12,46.4%,32.5%,29.6%,41.7%,-29.9% (active),17.9%,21%,-29.5% (active),-29.9% (active),
COc1ccc(N2C(=O)CC(c3cc(OC)c(OC)c(OC)c3)C3C2=NC(=O)N3C)cc1 (stereo not drawn),102%,102%,89.9%,103%,106%,95.1%,109%,114%,126%,102%
CCN1C(=O)N(c2ccccc2)C2NN=c3s/c(=C4\C(=O)N(C(C)C)c5ccccc54)c(=O)n3C21 (stereo not drawn),55.9%,38.7%,55.6%,74.9%,37.1%,,15.1%,20.9%,14.6%,
COc1ccc(/C=C2\CCC/C(=C\c3ccc(OC)c(OC)c3)C2=O)cc1OC,25.9%,8.6% (active),19.3%,7.6% (active),8.29% (active),,5.72% (active),6.9% (active),14.3%,35.5%
Cc1ccc(Cc2cnc(NC(=O)CN3C(=O)/C(=C\c4ccccc4)SC3=S)s2)cc1,98.1%,96.6%,89.4%,106%,,95.5%,107%,104%,114%,109%
Cc1ccc2nc(NC(=O)CSC(=S)N3CCN(c4ccccc4)CC3)sc2c1,109%,99%,88.2%,108%,100%,,,111%,98.7%,108%
O=c1c2cc(F)cc(Cl)c2sc2c(Cl)nc3ccccc3c12,97.9%,76.8%,72.6%,151%,,90.7%,86.9%,103%,,103%
COC(=O)c1c2c(c(C)[n+]([O-])c1C)C(=O)C(NCc1ccc(Br)cc1)=CC2=O,31.8%,4.82% (active),60.9%,84.4%,32.6%,46.4%,34.3%,35%,30.2%,
O=C(CN1C=NC2C(N3CCOCC3)=NC=NC21)c1ccc(Br)cc1 (stereo not drawn),97.6%,98.3%,78.6%,117%,103%,85.4%,105%,105%,104%,
